High-throughput results from PubChem.
RGS4 inh – human RGS4 inhibition. P49798. Potency, µM (titrated, usually from 114 µM), without a hit: at the highest dose activity change, negative = inhibition, actives largely listed as inhibitors. 390,000 tested, 0.039% active. Transcreener GDP fluorescence polarization, RGS4-accelerated GTP hydrolysis. AID 504845; active = well fitted inhibition curve with a large enough effect; inconclusive = small, poorly fitted or top-dose-only effect; inactive = no such curve, though single readings can be large or run the other way; note: potency is the fitted concentration of half-maximal effect; % is set by controls: 0 for no effect and ±100 for the full control effect; nearly all actives have a fitted effect of over 75% in size
Target sequence (P49798 whole entry, looked up): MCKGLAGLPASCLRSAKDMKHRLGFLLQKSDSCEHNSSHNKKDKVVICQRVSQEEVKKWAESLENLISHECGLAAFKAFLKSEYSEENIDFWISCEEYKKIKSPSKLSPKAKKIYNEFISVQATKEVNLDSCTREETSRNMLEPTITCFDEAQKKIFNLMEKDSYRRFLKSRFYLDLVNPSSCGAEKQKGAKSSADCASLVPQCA
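MLSMR compounds (23 nl, pin-transferred) preincubated 10 min at room temperature with a 500nM (2x) first reagent, then RGS4 at 900nM (2x) plus Transcreener GDP mix added; fluorescence polarization (620/688 nm) read before and after 90 min at 30 °C.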
D3 ag – D3 dopamine receptor (human) agonism; max activation, %; AID 652048; P35462; 410,000 tested, 0.58% active; D3R DiscoveRx beta-arrestin cells, luminescence, 90 min; in the data active = max activation above about 30%; note: 0% is about no effect
Target sequence (P35462 whole entry, looked up): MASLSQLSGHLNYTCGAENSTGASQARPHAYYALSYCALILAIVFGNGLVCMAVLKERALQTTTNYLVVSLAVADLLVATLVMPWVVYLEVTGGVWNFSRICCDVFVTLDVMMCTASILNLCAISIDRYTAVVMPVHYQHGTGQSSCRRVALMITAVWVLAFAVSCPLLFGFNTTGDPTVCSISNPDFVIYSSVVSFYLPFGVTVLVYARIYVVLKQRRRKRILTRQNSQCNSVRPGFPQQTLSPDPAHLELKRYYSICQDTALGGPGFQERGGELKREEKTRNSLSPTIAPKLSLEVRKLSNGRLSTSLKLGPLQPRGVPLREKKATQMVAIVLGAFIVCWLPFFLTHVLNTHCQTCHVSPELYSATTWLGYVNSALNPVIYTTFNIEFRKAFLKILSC
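Cells at 1500/well, incubated overnight, then treated with pinned compounds (dopamine as control) for 90 min at 37 degrees C. DiscoveRx reagent added for 30 - 60 minutes at room temperature; luminescence read.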
D3 antag – blocks the human D3 dopamine receptor; 360,000 tested, 2.5% active; AID 652054; max response, negative = inhibition, %; P35462; D3R cells, DiscoveRx beta-arrestin luminescence, antagonist mode; hits give low values; in the data active = max response below about -50%; inconclusive = no clear call, values can overlap the other calls; note: % is set by controls: 0 for no effect and ±100 for the full control effect
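Cells expressing the human receptor were seeded at 1500 cells/well, incubated overnight at 37 degrees C in 5% CO2, then exposed to library compounds with dopamine controls for 90 minutes at 37 degrees C before luminescent detection.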
uPA surface inh – cell surface uPA generation inhibition | cell surface uPA generation assay, qHTS | Potency, µM (highest dose often 38.3 µM), inactives show top-dose activity change, negative = inhibition, actives largely listed as inhibitors | 330,000 tested, 0.31% active | AID 540303; active = well fitted inhibition curve with a large enough effect; inconclusive = small, poorly fitted or top-dose-only effect; inactive = no such curve, though single readings can be large or run the other way; tested in mouse RAW 264.7 cells; note: potency is the fitted concentration of half-maximal effect; % is set by controls: 0 for no effect and ±100 for the full control effect; nearly all actives have a fitted effect of over 55% in size
* = called active by the depositor; u = inconclusive; x = no result given; [ ] = dose if it differs, or a comment. A selection: hits, their analogues and other compounds. The true share with any hit is near 3.1%.

SMILES	RGS4 inh	D3 ag	D3 antag	uPA surface inh
COc1ccccc1CNC(=O)Cn1ncn2c(cc3sccc32)c1=O	-39.2%	6.7	x	x
COc1ccc([C@H]2CC(=O)C=C(c3ccc(OC)c(OC)c3)C2)cc1	-8.6%	4.9	32.1	6.0%
Cc1cccnc1Nc1nc(-c2ccccn2)cs1	23.8%	-38.6	-86.4*	-1.9%
C[C@@H](C(=O)Nc1ccc2ccccc2c1)[C@H]1C[C@]1(C)[C@H](NC(=O)c1cnccn1)c1ccccc1	10.1%	4.3	3.5	5.0%
CN1CCN(c2nc(-c3ccc(Cl)cc3)nc3ccccc23)CC1	-7.7%	-31.2	-60.7*	1.1%
COC(=O)c1ccccc1NC(=O)CN1CCOCC1	-35.4%	0.6	7.5	-1.8%
COc1ccc2nc3sc(C(=O)N4CCN(c5ccc(F)cc5)CC4)cc3cc2c1	-15.4%	-0.6	x	x
COc1ccc2[nH]c3c(c2c1)CNCC3	x	4.5	19.1	x
Cn1ncc(S(=O)(=O)Cc2ccccc2)c(Br)c1=O	2.67µM*	x	x	x
COc1cc(NC(=O)CCc2c(C)nc3c(-c4ccc(F)cc4)c(C)nn3c2C)cc(OC)c1OC	-8.1%	-12.7	x	x
O=C(NCCN1CCCC1)c1ccc(Cl)cc1	-17.7%	-11.1	-98.4*	6.3%
OC(c1ccccc1)(c1ccccc1)C1CCN(CCCOc2ccc(F)cc2)CC1	x	-13.8	-95.2*	x
Cc1ccc(-c2nnc3ccccc3c2C(=O)Nc2ccc(C)c(F)c2)cc1	11.2%	0.8	x	x
CCC(C)NCCOc1cccc(Br)c1 (configuration not stated)	-18.0%	0.2	-71.8*	4.9%
CCCC(CCC)C(=O)O	u	4.3	5.8	3.3%
CCCS(=O)(=O)N1CCCC(C(=O)NCCCN2CCN(c3cccc(Cl)c3)CC2)C1 (configuration not stated)	20.8%	0.3	-25.2	-7.3%
CC(=O)Oc1ccc([C@@H]2COc3c(ccc4c3C=CC(C)(C)O4)C2)c(OC(C)=O)c1	-4.6%	37.8*	26.6	0.1%
Cc1cc(Nc2cccc(C(F)(F)F)c2)nc2ccc(NC(=O)c3cccnc3)cc12	16.7%	-7.5	x	x
N#Cc1ccccc1OCCCN1CCC(C(O)(c2ccccc2)c2ccccc2)CC1	x	-18.1	-96.2*	x
CC(=O)c1cccc(NC(=O)c2ccc3nc(Cc4ccccc4)oc3c2)c1	23.4%	-7.3	x	x
COc1ccc(F)cc1-c1cc(C(=O)NCc2cccc(C(F)(F)F)c2)[nH]n1	x	-5.5	-24.1	x
Cc1nn2c(N3CCN(C)CC3)c3c(nc2c1-c1ccccc1)CCCC3	-15.4%	-12.1	-50.4*	-15.0%
Cc1oc(-c2ccc(Cl)cc2)nc1CN1CCCC(C(=O)NCc2ccc(Cl)cc2)C1 (configuration not stated)	0.2%	-8.8	x	x
Cc1cc(C)c(NC(=O)Cn2c(=O)n(CC3CCCO3)c(=O)c3ccccc32)c(C)c1 (configuration not stated)	13.6%	1.1	x	x
Cn1c(-c2c(N)n(C3CCCC3)c3nc4ccccc4nc23)nc2ccccc21	-10.6%[56.9 µM]	2.0	78.0	1.2%
SMILES	RGS4 inh	D3 ag	D3 antag	uPA surface inh
C[C@@H](C[C@@H](O)[C@H](O)C(C)(C)O)[C@@H]1CC[C@]2(C)C3=CC[C@H]4C(C)(C)C(=O)CC[C@]4(C)[C@H]3CC[C@@]12C	1.1%	44.8*	120.3	-17.2%
CC(C)C[C@H](CO)N(Cc1ccccc1)S(=O)(=O)N(Cc1ccccc1)[C@@H](CO)CC(C)C	5.2%	58.7*	101.7	u
CCCOc1cc(NCc2ccccc2)c2ncn(C(C)C)c2c1	7.0%	9.8	6.9	u
CC(=O)Nc1cc2c(nc1C)nc(C)n2Cc1ccc(Br)cc1	-29.6%	-2.5	-68.5*	-1.7%
COc1cccc(NC(=O)C2CCCN(c3ncnc4onc(-c5ccc(F)cc5)c34)C2)c1 (configuration not stated)	-20.2%	0.6	x	x
Cc1onc(-c2ccccc2)c1C(=O)NCc1cccnc1	-17.0%	1.8	-75.0*	-5.0%
S=c1nc(-c2cccc(Cl)c2)[nH][nH]1	-52.7%	6.5	-55.4*	0.7%
O=C(COc1ccccc1)NC(NC(=S)Nc1ccccc1C(=O)O)C(Cl)(Cl)Cl (configuration not stated)	u	-0.6	-77.3*	7.9%
COc1ccc(NC(=O)c2ccc(NC(=O)CN3CCN(c4ccc(O)cc4)CC3)cc2)cc1	-12.8%	81.8*	7.9	u
Cc1ccc(NC(=O)N2CCc3cc(S(=O)(=O)N4CCC(C)CC4)ccc32)cc1C	0.1%	-9.3	x	x
COc1ccc(C(c2nnnn2Cc2ccccc2)N2CCN(C/C=C/c3ccccc3)CC2)cc1 (configuration not stated)	x	-15.6	-96.1*	x
COc1ccc(C(=O)Nc2ccc3[nH]ncc3c2)cc1	10.7%	2.5	3.4	3.16µM*
COc1ccc(S(=O)(=O)N2CCCCCC2)cc1C(=O)OCC(=O)NC(C)(C)C	-15.0%	38.6*	1.6	-2.8%
Cc1cc(Cl)ccc1NC(=O)C1CCCN(c2nnc(C)c3c(C)n(-c4ccccc4)nc23)C1 (configuration not stated)	18.1%	0.6	x	x
CCCCNc1c(-c2ccc(OC)c(SC(C)CC)c2)nc2cc(C)ccn12 (configuration not stated)	-5.3%	62.9*	4.4	-20.3%
COc1ccc2cc3cc(C(=O)NCCN4CCN(Cc5ccccc5)CC4)oc3nc2c1	2.6%	-12.4	-60.9*	-0.4%
CCN(Cc1ccccc1)C(=O)C1CCN(Cc2ccc(OC)c(OC)c2OC)CC1	8.7%	-35.1	-51.4*	x
CCc1nnc(SCc2nc(-c3cccc(Cl)c3)oc2C)c2cc3sc(C)cc3n12	1.0%	-13.5	x	x
N#CC(C#N)=C1C=CC=CN1/C(=C\c1ccco1)C(=O)c1ccccc1	u	-12.3	-106.4*	7.3%
Cc1ccc(S(=O)(=O)Nc2ccc3c(c2)nc(CCN2CCN(c4ccccn4)CC2)n3C)cc1	1.1%	-0.1	-61.2*	-7.3%
COc1cccc(CNC(=O)CCc2c(C)nn(-c3ccc(N4CCOCC4)nn3)c2C)c1	-16.5%	-14.1	x	x
